Source: PubChem BioAssay AID2328 (The Scripps Research Institute Molecular Screening Center, 2010)
This is one part of the list. Unmarked numbers belong to inactive results.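 How the source made its calls: active means mean inhibition over triplicates above a set limit taken from the primary EBNA-1 screen (cut at about 37% in these data); inactive means the rest.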

Target: Lytic switch protein BZLF1 (Epstein-Barr virus (strain B95-8)) (UniProt P03206)
Experiment: EBV Zta DNA binding inhibitors, counter-screen for EBNA-1 inhibitor project, biochemical, fluorescence polarization, triplicate (AID 2328);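 further: purified full length Zta protein with Cy5 labeled ZRE DNA probe; 0% = Zta with DMSO and 100% = wells lacking Zta protein; inhibitors lower polarization by freeing the labeled DNA probe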
Conditions: Zta-ZRE DNA binding, Cy5 fluorescence polarization; at 11.1 µM; stronger effect = higher value

Sequence of Lytic switch protein BZLF1 (Epstein-Barr virus (strain B95-8)) (P03206 whole entry, looked up): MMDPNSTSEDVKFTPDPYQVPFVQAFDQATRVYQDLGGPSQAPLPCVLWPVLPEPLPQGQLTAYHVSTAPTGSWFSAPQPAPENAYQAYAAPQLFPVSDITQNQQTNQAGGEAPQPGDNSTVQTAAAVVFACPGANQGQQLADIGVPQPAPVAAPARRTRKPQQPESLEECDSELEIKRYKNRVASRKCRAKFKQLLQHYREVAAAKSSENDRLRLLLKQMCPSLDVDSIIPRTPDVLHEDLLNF

Structure (SMILES)	inhibition [%]
C/C(=N\N=C(N)N)c1ccc(Cl)cc1	1.14
N#Cc1ccc(N2Cc3ccccc3/C2=N/C(=O)Nc2ccc(Cl)cc2)cc1	-9.43
O=C(Nc1cccc(NC(=O)c2ccc(Br)cc2)c1)c1ccccc1	4.83
O=C(Nc1ccc2ccccc2c1)Nc1ccc2snnc2c1	1.17
CC(=O)Nc1ccc(S(=O)(=O)NCC(=O)OCc2cc(=O)oc3ccc4ccccc4c23)cc1	7.35
Nc1nnc(SCC(=O)Nc2ccc3nc(SCC(=O)Nc4ccccc4)sc3c2)s1	8.16
CCOc1cccc(NC(=O)Cn2nc(-c3ccc4c(c3)OCCO4)ccc2=O)c1	-0.94
O=C(CCCn1c(SCC(=O)c2ccc(F)cc2)nc2ccccc2c1=O)NCc1ccco1	10.2
Cc1ccc(C(=O)NNC(=O)c2cc3cc4ccccc4nc3s2)cc1	7.01
CCc1nccn1S(=O)(=O)c1cccc([N+](=O)[O-])c1	0.63
Cc1cccc(N(CC(=O)Nc2ccc(-c3nc4ccc(C)cc4s3)cc2)S(C)(=O)=O)c1	13.4
COc1ccc(C(=O)Nc2cccc(NC(=O)c3ccc(OC)cc3OC)n2)c(OC)c1	7.79
O=C(COc1ccc(/C=N/NC(=O)c2ccc(O)cc2)cc1)Nc1ccc([N+](=O)[O-])cc1	31.8
COc1ccc(-c2ccc(Nc3ccc(S(=O)(=O)N4CCCC4)cc3)nn2)cc1OC	-8.43
CCOC(=O)c1ccc(NC(=O)C2CC(=O)Nc3nc4ccccc4n32)cc1 (stereo unspecified)	-17.7
CCOc1ccc(OCC)c(NC(=O)C(NS(=O)(=O)c2ccc3c(c2)oc(=O)n3C)C(C)C)c1 (stereo unspecified)	22.3
COc1ccc(CNc2nc3c(c(=O)[nH]c(=O)n3C)n2Cc2ccccc2)cc1	-15.5
COc1ccc(-c2nonc2NC(=O)c2oc3ccc(F)cc3c2C)cc1OC	-0.1

Structure (SMILES)	inhibition [%]
COc1ccc(C(=O)CSc2nnc(NC(=O)C3CC(=O)N(c4cccc(OC)c4)C3)s2)cc1 (stereo unspecified)	-0.54
CCC(=O)Nc1ccc(C(=O)Nc2ccc3c(c2)C(=O)N(CC2CCCO2)C3=O)cc1 (stereo unspecified)	-3.33
Cc1cccc(NC(=O)Cn2c(=O)n(Cc3ccccc3)c(=O)c3c(C)c(C)sc32)c1	-8.61
CC(=O)c1c(C)[nH]c(C(=O)OCC(=O)Nc2sc3c(c2C#N)CCCC3)c1C	5.6
Nc1ccc(S(=O)(=O)Nc2nccc(/C=C/c3ccc(Br)s3)n2)cc1	-3.48
COC(=O)C1=CN(Cc2ccc(OC)cc2)C=C(C(=O)OC)C1c1ccc(O)c(OC)c1	-0.26
CCOc1[nH]n(-c2ccc(Cl)cc2)c(=O)c1C=Nc1ccc(O)cc1	6.97
CCOc1ccc(NC(=O)c2ccc(NC(=O)COC(=O)c3ccc(NC(=O)CC#N)cc3)cc2)cc1	6.56
CCOc1cccc(SCc2noc(C(=O)NC(C)C)c2C(=O)O)c1	2.79
Cc1ccc(-c2nn(-c3ccccc3)cc2/C=C2\SC(=S)N(CCCCCC(=O)O)C2=O)o1	5.22
COC(=O)CSc1nc(C)c2ccc(OC)cc2n1	-0.69
Cc1[nH]n(C(N)=S)c(=O)c1N=Nc1ccc(Cl)cc1Cl	-7.48
COc1ccc(CCNC(=S)N2CCN(S(=O)(=O)c3ccc(F)cc3)CC2)cc1	-0.49
Cc1ccc(O)c(/C=N/NC(=O)COc2ccc3c(C)cc(=O)oc3c2)c1	-17
N#Cc1nc(N)nc(N(c2ccccc2)c2ccccc2)n1	-3.66
COc1ccc(C)cc1NC(=O)NCc1ccccn1	-2.35
COc1ccc(NC(=O)NCc2ccc3c(c2)OCO3)c(OC)c1	-15.6
CCOc1ccc(C(=O)NC(=S)Nc2ccc(NC(=O)C(C)C)cc2)cc1[N+](=O)[O-]	-3.36
